Data on 65 compounds can be found in the supplement of paper PMC9446081.

About 220 (0.56%) of roughly 39,000 compounds showed activity. Shown is part of a subset that was picked to be rich in actives. A number with no mark means an inactive call.
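Further: Wild-type cells incubated without shaking, value is the mean of two biological replicates.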

This assay deals with Escherichia coli K-12 BW25113. The assay can be described thus: relative growth (OD600 normalised to plate interquartile mean) (fraction); higher = less growth inhibition, active = 0.2 or less. Particulars: 50 µM; LB; incubation time: overnight (16-24 h).
Regarding `C[C@H]1CN([C@@H](C)CO)S(=O)(=O)c2ccc(C3=CCCCC3)cc2O[C@H]1CN(C)Cc1cncnc1`, the relative growth is 1.02.

With `CCC(C)CCCCC(=O)NC(CCN)C(=O)NC(C(=O)NC(CCN)C(=O)NC1CCNC(=O)C(C(C)O)NC(=O)C(CCN)NC(=O)C(CCN)NC(=O)C(CC(C)C)NC(=O)C(Cc2ccccc2)NC(=O)C(CCN)NC1=O)C(C)O.O=S(=O)(O)O` (stereo not given), the relative growth was 0.0419 (active).

On to `O=C(NCO)c1ccc([N+](=O)[O-])cc1`, for which the relative growth is 1.02. The same measure for `C[C@@H]1CN([C@H](C)CO)S(=O)(=O)c2ccc(-c3cccc(C#N)c3)cc2O[C@@H]1CN(C)C(=O)c1ccncc1`: 1. The same measure for `C[C@@H]1CN([C@H](C)CO)C(=O)c2cc(NS(=O)(=O)c3cccs3)ccc2O[C@H]1CN(C)Cc1ccc(-c2ccccc2)cc1`: 0.997; for `C[C@H](CO)N1C[C@H](C)[C@H](CN(C)S(C)(=O)=O)Oc2c(NC(=O)c3ccc(-c4nccs4)cc3)cccc2C1=O`: 0.995. The same measure for `CCn1cc(C(=O)N2CCN(C)CC2)c(=O)c2cc(S(=O)(=O)N(C)C)ccc21`: 0.974; for `CC1c2cccc(O)c2C(=O)C2=C(O)C3(O)C(=O)C(C(N)=O)=C(O)C(N(C)C)C3C(O)C21.Cl` (stereo not given): 0.0595 (active). As to `C[C@H](CO)N1C[C@H](C)[C@H](CN(C)S(=O)(=O)c2cccs2)Oc2ncc(-c3cccc(F)c3)cc2C1=O`, the relative growth is 0.97. The same measure for `C[C@H]1CC/C=C\[C@H]2O[C@@]34C=CCN(c5ccc6ccccc6c5)C(=O)[C@H]3N(CCO)C(=O)[C@@H]4[C@@H]2C(=O)O1`: 0.983; for `Cc1noc(C)c1NC(=O)N(C)C[C@@H]1OCCCC[C@H](C)Oc2ccc(NC(=O)CCC(F)(F)F)cc2C(=O)N([C@H](C)CO)C[C@@H]1C`: 0.979. The same measure for `CCc1nc2c(OCC(=O)c3ccc(Cl)cc3Cl)cccn2c1N(C)C(=O)COc1ccccc1`: 1.02; for `CC(C)CC#Cc1cnc2c(c1)C(=O)N([C@@H](C)CO)C[C@@H](C)[C@@H](CN(C)C(=O)CCN1CCCCC1)O2`: 0.965; for `C[C@H](CO)N1C[C@H](C)[C@H](CN(C)S(=O)(=O)c2ccccc2)Oc2ccc(NC(=O)C3CC3)cc2CC1=O`: 1. The same measure for `C=CC1=C(C(=O)O)N2C(=O)C(NC(=O)C(=NOCC(=O)O)c3csc(N)n3)C2SC1` (stereo not given): 1.01; for `Nc1nc(/C(=C/CC(=O)O)C(=O)N[C@@H]2C(=O)N3C(C(=O)O)=CCS[C@H]23)cs1`: 1.01; for `NC(C(=O)NC1C(=O)N2C(C(=O)O)=C(Cl)CSC12)c1ccccc1` (stereo not given): 0.0491 (active). In the case of `CN[C@H]1CN(c2ccc3c(=O)c(C(=O)O)cn(-c4nccs4)c3n2)C[C@@H]1OC`, the relative growth is 0.0372 (active). The same measure for `COc1ccc(S(=O)(=O)Nc2ccc3c(c2)C(=O)N([C@@H](C)CO)C[C@@H](C)[C@H](CN(C)Cc2ccc(C(=O)O)cc2)OCCCC[C@@H](C)O3)cc1`: 0.984. Under `C[C@H](NC(=O)C[C@H]1C=C[C@@H](NC(=O)CN2CCOCC2)[C@H](CO)O1)c1ccccc1` stands 1; under `C[C@@H]1CN([C@@H](C)CO)C(=O)c2cccc(NC(=O)c3ccc(-c4nccs4)cc3)c2O[C@H]1CN(C)C(=O)Nc1cccc2ccccc12`, 0.886; under `CO[C@@H]1CN(C)C(=O)c2ccc(NC(=O)C3CCOCC3)cc2OC[C@@H](C)N(CC2CCOCC2)C[C@H]1C`, 1.02.

As to `Cc1noc(C)c1NC(=O)N(C)C[C@@H]1Oc2ncc(C#CCN(C)C)cc2C(=O)N([C@H](C)CO)C[C@@H]1C`, the relative growth is 0.979. In the case of `CNC[C@H]1Oc2ccc(NC(=O)CCN3CCOCC3)cc2CC(=O)N([C@@H](C)CO)C[C@@H]1C`, the relative growth is 0.977.

With `Cc1cn([C@H]2C[C@H](N=[N+]=[N-])[C@@H](CO)O2)c(=O)[nH]c1=O`, the relative growth is 0.048 (active). With `Cc1noc(C)c1NC(=O)Nc1ccc2c(c1)C(=O)N([C@@H](C)CO)C[C@@H](C)[C@H](CN(C)C(=O)Nc1ccc(C(F)(F)F)cc1)OCCCC[C@H](C)O2`, the relative growth was 1.02. `Cc1noc(C)c1NC(=O)N(C)C[C@H]1Oc2ccc(NS(=O)(=O)c3cn(C)cn3)cc2C(=O)N([C@H](C)CO)C[C@H]1C`: the relative growth is 0.989.

`C[N+](C)(C)CCCCCC[N+](C)(C)C.[Br-].[Br-]`: the relative growth was 0.862. As for `Cc1noc(C)c1NC(=O)Nc1ccc2c(c1)C(=O)N([C@H](C)CO)C[C@@H](C)[C@H](CN(C)S(=O)(=O)c1cccs1)OCCCC[C@H](C)O2`, the relative growth was 0.988. As for `C[C@@H]1CN([C@@H](C)CO)C(=O)c2cc(NC(=O)Nc3ccc(F)cc3)ccc2O[C@@H](C)CCCCO[C@@H]1CN(C)Cc1ccncc1`, the relative growth was 0.93. The same measure for `N=c1sccn1CC(=O)O`: 1.04; for `NC1CCN(Cc2ccccc2)CC1`: 1.09.

As for `C[C@@H]1CN([C@H](C)CO)C(=O)c2cccc(NS(C)(=O)=O)c2O[C@H]1CN(C)C(=O)NC1CCCCC1`, the relative growth was 1.01. Under `CC(C)(O/N=C(\C(=O)N[C@@H]1C(=O)N2C(C(=O)O)=C(C[N+]3(CCNC(=O)c4ccc(O)c(O)c4Cl)CCCC3)CS[C@H]12)c1csc(N)n1)C(=O)O` stands 0.0469 (active). The same measure for `CN(C)[C@@H]1C(=O)[C@@H](C(N)=O)C(=O)[C@@]2(O)C(=O)[C@H]3C(=O)c4c(O)cccc4C[C@H]3C[C@@H]12`: 0.972; for `COC(=O)C[C@@H]1CC[C@@H]2[C@@H](COc3ccc(NS(=O)(=O)c4ccccc4Cl)cc3C(=O)N2C)O1`: 1.03. The same measure for `CCN1CCN(C(=O)N[C@@H](C(=O)N[C@@H]2C(=O)N3[C@@H]2SC(C)(C)[C@@H]3C(=O)O)c2ccccc2)C(=O)C1=O`: 0.606. `Nc1c2c(nc3ccccc13)CCCC2`: the relative growth was 0.985. The same measure for `C[C@@H]1CCCCO[C@@H](CN(C)C(=O)Nc2ccc3c(c2)OCO3)[C@H](C)CN([C@H](C)CO)C(=O)c2cc(NS(=O)(=O)c3ccc(F)cc3)ccc2O1`: 1.01; for `O=C(C[C@@H]1CC[C@H]2[C@@H](COC[C@H](O)CN2C(=O)c2ccccc2F)O1)N1CCN(c2ccccc2)CC1`: 0.976; for `C[C@@H]1CN([C@H](C)CO)C(=O)Cc2cc(NC(=O)Nc3ccc(F)cc3)ccc2O[C@@H]1CN(C)Cc1ccc(Cl)c(Cl)c1`: 1.02. The same measure for `CC(C)NC(=O)N[C@H]1CC[C@H](CCN)O[C@@H]1CO`: 0.987; for `C/C=C/c1ccc2c(c1)O[C@@H](CN(C)C(=O)c1ccc3c(c1)OCO3)[C@@H](C)CN([C@H](C)CO)S2(=O)=O`: 1.01; for `Cc1nnc(SCC2=C(C(=O)[O-])N3C(=O)C(NC(=O)Cn4cnnn4)C3SC2)s1.[Na+]` (stereo not given): 0.0433 (active).

For `CCOC(=O)c1ccc(N2NC(=O)/C(=C/c3ccc([N+](=O)[O-])o3)C2=O)cc1`, the relative growth was 0.984. Under `C[C@@H]1CCCCO[C@@H](CN(C)CC2CCCCC2)[C@@H](C)CN([C@H](C)CO)C(=O)c2cc(N(C)C)ccc2O1` stands 1; under `N[C@@H](C(=O)N[C@@H]1C(=O)N2C(C(=O)O)=C(Cl)CC[C@H]12)c1ccccc1`, 0.0311 (active).

In the case of `C[C@H](O)C#Cc1ccc2c(c1)O[C@H](CN(C)C(=O)Cc1ccccn1)[C@H](C)CN([C@@H](C)CO)S2(=O)=O`, the relative growth was 1.01.

As for `Cc1noc(C)c1NC(=O)N(C)C[C@@H]1OCCCC[C@@H](C)Oc2ccc(NC(=O)Cc3ccccc3)cc2C(=O)N([C@@H](C)CO)C[C@H]1C`, the relative growth is 0.958. The same measure for `COC[C@H]1CN(C(=O)c2cccc(OC)c2)N1`: 1.01; for `C=CCOC(=O)[C@H]1[C@@H]2C(=O)O[C@@H](c3ccccc3)[C@@H](c3ccccc3)N2[C@@H](c2ccc(OCCOC(=O)NCCCCCC(=O)NO)cc2)[C@@]12C(=O)Nc1ccc(I)cc12`: 0.993. The same measure for `CC1=C(C(=O)O)N2C(=O)[C@@H](NC(=O)[C@H](N)c3ccccc3)[C@H]2SC1`: 1.03; for `Cl.O=C1CC2(CCCC2)CC(=O)N1CCCCN1CCN(c2ncccn2)CC1`: 0.0493 (active).

Take `COC1C=COC2(C)Oc3c(C)c(O)c4c(O)c(c(C=NN5CCN(C6CCCC6)CC5)c(O)c4c3C2=O)NC(=O)C(C)=CC=CC(C)C(O)C(C)C(O)C(C)C(OC(C)=O)C1C` (stereo not given): the relative growth was 0.0719 (active). The same measure for `O=C(C[C@H]1C[C@H]2c3cc(NC(=O)Cc4ccncc4)ccc3O[C@H]2[C@H](CO)O1)NCCN1CCCCC1`: 1.02; for `C[C@H](CO)N1C[C@H](C)[C@H](CN(C)C(=O)Nc2ccccc2)Oc2c(NC(=O)CCCCCC(=O)Nc3ccccc3N)cccc2C1=O`: 0.992; for `COc1ccc(CN(C)C[C@H]2Oc3ccc(NC(=O)Nc4ccc(C(F)(F)F)cc4)cc3CC(=O)N([C@@H](C)CO)C[C@H]2C)cc1`: 0.99. On to `CCn1nc(C(=O)O)c(=O)c2cc3c(cc21)OCO3`, for which the relative growth was 0.0537 (active).

For the compound `C[C@@H]1CN([C@@H](C)CO)C(=O)Cc2cc(NC(=O)Cn3cnnn3)ccc2O[C@H]1CN(C)C(=O)Nc1ccc(C(F)(F)F)cc1`, the relative growth is 0.993.

`O=C1OC(CN2CCOCC2)CN1N=Cc1ccc([N+](=O)[O-])o1` (stereo not given): the relative growth is 0.575.

In the case of `C[C@H](CO)N1C[C@H](C)[C@H](CN(C)S(=O)(=O)c2cn(C)cn2)OCCCC[C@H](C)Oc2ccc(NS(=O)(=O)c3cccs3)cc2C1=O`, the relative growth is 1.01. The same measure for `C=C1c2cccc(O)c2C(=O)[C@@H]2C(=O)[C@]3(O)C(=O)[C@@H](C(N)=O)C(=O)[C@@H](N(C)C)[C@@H]3[C@@H](O)[C@H]12`: 0.0752 (active). As for `Cc1oc(=O)oc1CN1CCN(c2cc3c(cc2F)c(=O)c(C(=O)O)c2n3C(C)S2)CC1` (stereo not given), the relative growth is 0.0438 (active). Take `COc1ccc(NC(=O)N(C)C[C@H]2Oc3c(NS(=O)(=O)c4c(C)noc4C)cccc3C(=O)N([C@H](C)CO)C[C@H]2C)cc1`: the relative growth is 0.994. With `COc1ccc(S(=O)(=O)Nc2ccc3c(c2)C(=O)N([C@@H](C)CO)C[C@@H](C)[C@@H](CN(C)S(=O)(=O)c2cn(C)cn2)O3)cc1`, the relative growth was 0.994.
